TDP1 cell noCPT: qHTS for Inhibitors of human tyrosyl-DNA phosphodiesterase 1 (TDP1): qHTS in cells in absence of CPT. DT40 Tdp1-/- hTDP1 cells, no CPT, ATP luminescence, 48 h. Potency, µM (series often up to 46.2 µM), for inactives: top-dose activity change, negative = growth inhibition, most hits filed as inhibitors. hit rate 15% among 420,000. AID 686978, 2013; further: potency means the concentration at half of the fitted maximal effect; on the % scale 0 is the no-effect control and ±100 the full control effect; nearly all actives have a fitted effect of over 55% in size
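DT40 Tdp1-/-;hTDP1 cells, no CPT (DMSO vehicle only), 400 cells/well; compounds pin-transferred; ≥48 hr, 37 °C; CellTiter-Glo 30 min RT dark, luminescence read.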
IL-1B inflam inh: inhibitors of inflammasome signaling (IL-1 beta secretion). THP-1 LPS/ATP IL-1B secretion, AlphaLISA, 16 h; active compounds read low. activity change, % at 57.5 µM. hit rate 4.7% among 360,000. AID 743279; in the data active means activity change below about -50%; inconclusive means mostly about -30% to -49%; further: on the % scale 0 is the no-effect control and ±100 the full control effect
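THP-1 cells pretreated 1 hr with compounds (up to 57.5 uM final), then stimulated with LPS (250 ng/mL final) plus ATP (1.25 mM final); secreted IL-1B measured by AlphaLISA after 16 hr, decreased signal indicating inhibition.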
DT40 TDP1 CPT: DT40-hTDP1 cell growth loss with CPT; Potency, µM (top dose mostly 46.2 µM), for the others: top-dose activity change, negative = growth inhibition, hits mostly inhibitors; chicken DT40 Tdp1-/-;hTDP1 cells + 20 nM CPT, ATP luminescence, 48 h; hit rate 12% among 420,000; AID 686979; further: potency means the concentration at half of the fitted maximal effect; on the % scale 0 is the no-effect control and ±100 the full control effect; nearly all actives have a fitted effect of over 55% in size
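Cell growth measured by CellTiter-Glo luminescence after a minimum 48 h, 37 C compound exposure with 20 nM CPT in Tdp1-knockout DT40 cells stably expressing hTDP1, seeded 400/well; qHTS titration format.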
TGFb SMAD3 inh: blocks TGF-b signaling; HepG2 CAGA-GFP TGF-b/SMAD3 reporter, GFP fluorescence, 18 h; TGF-beta stimulated, 500 pg/mL final; hit rate 1.2% among 410,000; Potency, µM (series often up to 46.1 µM), for inactives: at the highest dose activity, negative = inhibition, actives largely listed as inhibitors; AID 588855; further: potency means the concentration at half of the fitted maximal effect; on the % scale 0 is the no-effect control and ±100 the full control effect; nearly all actives have a fitted effect of over 65% in size
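HEPG2 CAGA-GFP cells (1000/well, DMEM with 1% FBS) were pre-incubated 2 h at 37 degrees C, given compound by pin tool, then stimulated with TGF-beta at 500 pg/mL final for 18 h before per-cell GFP fluorescence imaging.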
HepG2 tox: counter-screen for TGF-b inhibitors: cytotoxicity in HepG2 cells | HepG2 CAGA-GFP viability, ATP luminescence, 18 h | Potency, µM (highest dose often 46.1 µM), for inactives: at the top dose activity change, negative = cytotoxicity, most hits filed as cytotoxic | hit rate 0.76% among 410,000 | AID 588856; further: potency means the concentration at half of the fitted maximal effect
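HepG2 CAGA-GFP cells (1000/well, DMEM with 1% FBS) received compound, then TGF-beta at 500 pg/mL final, and were incubated 18 hours at 37 degrees C. Viability was read by CellTiter-Glo luminescence. Media-only wells were set as complete cell-killing and DMSO as no toxicity.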
ASM inhibitor: inhibitors of human secretory acid sphingomyelinase; P17405; placental ASM, HMU-PC fluorogenic substrate, 60 min; Potency, µM (highest dose often 57.5 µM), for inactives: at the highest dose activity change, negative = inhibition, actives largely listed as inhibitors; hit rate 0.006% among 340,000; further: potency means the concentration at half of the fitted maximal effect
Target sequence (P17405 47-631 limits assumed): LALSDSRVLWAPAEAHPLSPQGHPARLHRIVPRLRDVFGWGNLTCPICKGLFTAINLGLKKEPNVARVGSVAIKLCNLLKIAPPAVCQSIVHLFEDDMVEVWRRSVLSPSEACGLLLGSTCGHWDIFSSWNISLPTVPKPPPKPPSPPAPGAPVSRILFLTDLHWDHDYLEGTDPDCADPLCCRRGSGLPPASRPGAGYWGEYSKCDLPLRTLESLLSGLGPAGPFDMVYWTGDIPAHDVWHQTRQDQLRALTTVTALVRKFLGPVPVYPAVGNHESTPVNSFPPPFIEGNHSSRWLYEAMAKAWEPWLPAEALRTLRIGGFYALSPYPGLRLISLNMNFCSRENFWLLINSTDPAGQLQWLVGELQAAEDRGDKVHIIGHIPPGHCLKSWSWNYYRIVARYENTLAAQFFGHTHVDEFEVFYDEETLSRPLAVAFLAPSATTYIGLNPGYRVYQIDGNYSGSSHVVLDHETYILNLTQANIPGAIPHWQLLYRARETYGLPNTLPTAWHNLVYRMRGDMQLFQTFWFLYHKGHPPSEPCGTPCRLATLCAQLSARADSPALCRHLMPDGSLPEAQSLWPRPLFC
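HMU-PC0 cleavage (9 uM final) by human placental ASM, 60 min at 37 °C following 10 min compound exposure at RT; stopped at pH 10, fluorescence Ex 386/Em 447 nm.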
The depositor's hits bear a star; ? = inconclusive; / = no result shown; [ ] = dose if it differs, or a comment. An excerpt weighted towards active compounds, which were near 19% of everything screened. Unless noted, the call rests on the fitted dose curve; in most records, active means well fitted curve in the direction sought with a large enough effect; inconclusive means small, poorly fitted or top-dose-only effect, or another doubt; inactive means no such curve, though single readings can be large; an effect the other way counts as inactive or inconclusive.

SMILES | TDP1 cell noCPT | IL-1B inflam inh | DT40 TDP1 CPT | TGFb SMAD3 inh | HepG2 tox | ASM inhibitor
COCCCNC(=O)c1oc2c(c1C)-c1nn(Cc3ccccc3Cl)cc1CC2 | 18.4µM* | / | ? | -17.1% | -21.2% | /
CCN(CC)CC(O)Cn1c2ccccc2c2ccccc21 (stereo unspecified) | ? | ? | -3.7% | 27.2% | -26.3% | 2.7%
O=c1[nH]c(C(Cl)Cl)nc2sc3c(c12)CCN(Cc1ccccc1)C3 | ? | 32.9 | 5.9% | -4.6% | 2.7% | 107.6%
COCCNC(=O)c1cnc2sc(N3CCC(C)CC3)nn2c1=O | -5.3% | / | -5.3% | 1.2% | -9.4% | /
COc1cc(NC(=O)c2ccnc(N)c2)cc(C(=O)Nc2cccc(C(F)(F)F)c2)c1 | 20.6µM* | -18.5 | 23.1µM* | 3.2% | 1.0% | -15.1%
O=c1c2ccccc2nc(-c2ccccc2)n1Cc1ccco1 | ? | -1.1 | -16.3% | 0.6% | -13.2% | -1.5%
COc1ccc(N2CCN(c3cc(C)c4ccc(O)cc4n3)CC2)cc1 | ? | 3.4 | -26.4% | 2.1% | -23.3% | 26.9%
COc1cccc(C(=O)Nc2ccc3nc(N4CCOCC4)cc(C)c3c2)c1 | 20.6µM* | 22.1 | 16.4µM* | -28.9% | -34.9% | 4.1%
COc1ccc(CCN(Cc2cccs2)S(=O)(=O)c2ccc(S(=O)(=O)N3CCCCCC3)cc2)cc1OC | 9.2µM* | 5.6 | ? | -14.3% | 1.1% | 3.7%
CC(C)n1c(=N)c(C(=O)NC2CCCCC2)cc2c(=O)n3ccccc3nc21 | -0.3% | / | 1.5% | -12.7% | 6.6% | /
CCCCNC(=O)CSc1nc2n[nH]c(C)c2c(=N)n1-c1cccc(C)c1 | 11.6µM* | / | 18.4µM* | ? | -22.3% | /
CC(C)c1ccc(N2C(=O)CC(Sc3ncn[nH]3)C2=O)cc1 (stereo unspecified) | 4.61µM* | -23.5 | 4.61µM* | ? | -21.5% | 1.5%
CCOC(=O)COc1ccc(CC)cc1C(=O)c1ccn2nc(-c3ccccc3)cc2n1 | 23.1µM* | / | 14.6µM* | -4.5% | -8.0% | /
Cc1noc(C)c1CCC(=O)Nc1cc(Cl)ccc1C(=O)O | -12.8% | 8.6 | -9.3% | -0.6% | 1.6% | /
CC(=O)Nc1ncc(Sc2ccc([N+](=O)[O-])cc2)s1 | 7.5% | 12.3 | 10.5% | -0.9% | 1.9% | 8.6%
Cc1ccc2c(c1)c(=O)c1c3n2CCN(C(=O)CCl)C3CC1 (stereo unspecified) | 16.4µM* | -14.5 | 25.9µM* | -0.6% | -4.3% | 43.6%
COc1cc(-c2ccc3oc(-c4ccsc4)c(C#CC4(O)CCCCC4)c3c2)cc(OC)c1OC | ? | / | ? | ? | -2.8% | -13.9%
CCN1CCOC(=O)C1CC(=O)Nc1ccc(Br)cc1 (stereo unspecified) | ? | / | 23.1µM* | -10.9% | -20.7% | /
Cc1ccc(C(C)NC(=O)Cc2cccs2)c(C)c1 (stereo unspecified) | -13.2% | -9.4 | ? | -6.3% | 2.9% | 3.0%
Cc1cccc(-c2noc(-c3ccc(NCC4CCCO4)c([N+](=O)[O-])c3)n2)c1 (stereo unspecified) | ? | / | ? | -15.8% | -6.6% | /
O=C(COC(=O)c1cc(-c2ccccc2)nc2ccccc12)Nc1ccc2c(c1)OCO2 | 0.0% | -2.1 | -4.8% | ? | -9.3% | -7.3%
CC(=O)N1c2ccccc2C(=O)C1N1CCN(c2cccc(Cl)c2)CC1 (stereo unspecified) | -26.7% | / | -0.7% | 2.6% | 11.6% | /
CC(C)c1nnc(NC(=O)CCS(=O)(=O)c2ccccc2)s1 | ? | -104.5* | 16.4µM* | -29.7% | 41.5% | 2.9%
CCNC(=O)C1(C)CCCN(Cc2ccc(-n3ccnc3)cc2)C1 (stereo unspecified) | -12.9% | -9.9 | -4.7% | -5.2% | -9.1% | /
Cc1cc(O)c(C(C)C)cc1N=Cc1cc([N+](=O)[O-])ccc1O | 16.4µM* | 2.3 | 23.1µM* | -4.2% | 0.0% | -7.4%
SMILES | TDP1 cell noCPT | IL-1B inflam inh | DT40 TDP1 CPT | TGFb SMAD3 inh | HepG2 tox | ASM inhibitor
COc1cc(NC(=O)c2ccc(-c3nc(CSc4ccccc4)c(C)o3)cc2)cc(OC)c1 | 14.6µM* | / | 18.4µM* | ? | -19.5% | /
COc1ccc(/C=N/Nc2c(Cl)cc(Cl)cc2Cl)cc1CN1CCOCC1 | 14.6µM* | -12.4 | 16.4µM* | ? | -32.2% | -2.2%
Cn1nnnc1SCCNCc1ccccc1OCc1ccccc1F | ? | / | 18.4µM* | 0.0% | -21.7% | /
COc1ccc(CNc2cc(NCCCO)c([N+](=O)[O-])c3nonc23)cc1 | 6.51µM* | 35.4 | 20.6µM* | -27.3% | -41.6% | -5.1%
CCOc1cc(CN2CCCC(C(=O)c3cccc(C(F)(F)F)c3)C2)ccc1O (stereo unspecified) | 25.9µM* | -2.8 | ? | 1.3% | -21.8% | 3.1%
COc1ccc(C(=O)N2CCN(c3nc4c(C)c(Cl)ccc4s3)CC2)c(OC)c1 | 9.2µM* | / | 16.4µM* | ? | 11.2µM* | /
CCCCOc1ccc(OC(=O)Nc2cc(Cl)ccc2OC)cc1 | 14.6µM* | 0.0 | 18.4µM* | -1.0% | -1.7% | -0.6%
OC1(c2cccnc2)CCN(Cc2ccc3c(c2)CN(Cc2cccc(C(F)(F)F)c2)CCO3)CC1 | 25.9µM* | / | -21.9%[9.04 µM] | / | / | /
CC[C@]12c3[nH]c4ccc(Cl)cc4c3CCN1C(=O)[C@@H](CC(=O)NCCCN(C)C)C[C@@H]2C(=O)N1CCN(C(=O)c2ccco2)CC1 | -7.8% | 24.2 | 10.4% | -0.7% | -4.4% | -12.6%
CCCCN(CC)CCCNC(=O)C1CCN(c2nc3ccc(CC)cc3s2)CC1 | 13µM* | / | 11.6µM* | / | -96.3% | /
O=S(=O)(Nc1ccc(Cl)cc1)c1cccc2nsnc12 | -26.3% | 4.4 | 28.3% | -1.3% | -16.2% | -1.9%
COc1ccc(N2CCN(C(=O)c3ccc(N4C(=O)NC5CC4(C)Oc4ccccc45)cc3)CC2)cc1 (stereo unspecified) | ? | ? | 29.1µM* | 1.6% | -8.9% | -1.0%
COc1ccc(N2CCN(Cc3nc(Cc4cccc(F)c4)no3)C(C)C2)cc1 (stereo unspecified) | 18.4µM* | 1.7 | -24.7% | -25.6% | -13.0% | -3.1%

Bioassay records deposited in PubChem by National Center for Advancing Translational Sciences (NCATS).
